About 2,000 (36%) of roughly 5,500 compounds were called active. Not shown: some 18% with an inconclusive outcome. Cut-off read from the data, not from the text of the source: active = normalized growth mostly below about 0.91 (no sharp cut-off); inconclusive = no clear call, values can overlap the other calls; inactive = mostly above about 0.92. Some of the results follow.
Assay: chemical genetic growth profiling, strain panel (AID 1159580);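 note: tested at 20 µM; growth read once vehicle control cultures reached saturation at 30 °C; 1 = growth at the plate median or of vehicle wells; lower values mean less growth of the strain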
Conditions: S. cerevisiae deletion strains, growth OD

Measured: normalized growth

CC1(C)C(=O)C=CC2(C)C3CCC4(C)C(c5ccoc5)CC5OC54C3C(O)CC12 (stereo unspecified)
inactive: locus YAL013W, strain DEP1, stronger effect = lower value 0.975 | locus YBR021W, strain FUR4, stronger effect = lower value 0.985 | locus YBR229C, strain ROT2, stronger effect = lower value 0.995 | locus YCL029C, strain bik1, stronger effect = lower value 1.01 | locus YDL035C, strain GPR1, stronger effect = lower value 0.942 | locus YDL074C, strain BRE1, stronger effect = lower value 0.862 | locus YDL101C, strain DUN1, stronger effect = lower value 0.958 | locus YDL134C, strain PPH21, stronger effect = lower value 0.945 | locus YDL185W, strain tfp1, stronger effect = lower value 1.02 | locus YDL192W, strain arf1, stronger effect = lower value 0.986 | locus YDR101C, strain arx1, stronger effect = lower value 0.98 | locus YDR162C, strain NBP2, stronger effect = lower value 0.882 | locus YDR318W, strain mcm21, stronger effect = lower value 0.992 | locus YDR388W, stronger effect = lower value 1.02 | locus YDR502C, strain sam2, stronger effect = lower value 1.01 | locus YER110C, stronger effect = lower value 1.03 | locus YER155C, strain BEM2, stronger effect = lower value 0.988 | locus YER167W, strain BCK2, stronger effect = lower value 0.961 | locus YGL078C, strain dbp3, stronger effect = lower value 1.02 | locus YGL086W, strain mad1, stronger effect = lower value 0.975 | locus YGL248W, strain PDE1, stronger effect = lower value 0.958 | locus YGR135W, strain pre9, stronger effect = lower value 0.984 | locus YGR229C, strain SMI1, stronger effect = lower value 0.868 | locus YGR252W, strain gcn5, stronger effect = lower value 0.981 | locus YHR030C, strain SLT2, stronger effect = lower value 1 | locus YHR079C, strain IRE1 (second series), stronger effect = lower value 1.02 | locus YHR094C, strain hxt1, stronger effect = lower value 1.02 | locus YHR129C, strain ARP1, stronger effect = lower value 0.977 | locus YHR200W, strain rpn10, stronger effect = lower value 0.993 | locus YIL066C, strain RNR3, stronger effect = lower value 0.926 | locus YIL073C, strain SPO22, stronger effect = lower value 0.999 | locus YIL125W, strain kgd1, stronger effect = lower value 0.999 | locus YIR030C, strain dcg1, stronger effect = lower value 1.01 | locus YJL095W, strain BCK1, stronger effect = lower value 0.884 | locus YJL134W, strain LCB3, stronger effect = lower value 0.992 | locus YJL168C, strain set2, stronger effect = lower value 1.01 | locus YJL187C, strain SWE1 (second series), stronger effect = lower value 0.955 | locus YJR075W, strain HOC1, stronger effect = lower value 0.981 | locus YKL009W, strain mrt4, stronger effect = lower value 1.01 | locus YKL068W, stronger effect = lower value 1.01 | locus YKL085W, strain MDH1 (second series), stronger effect = lower value 1 | locus YKL085W, strain MDH1, stronger effect = lower value 1 | locus YKR001C, strain vps1, stronger effect = lower value 0.984 | locus YLR039C, strain RIC1, stronger effect = lower value 0.785 | locus YLR058C, strain SHM2, stronger effect = lower value 0.975 | locus YLR102C, strain apc9, stronger effect = lower value 1.01 | locus YLR268W, strain sec22, stronger effect = lower value 0.987 | locus YLR330W, strain CHS5, stronger effect = lower value 0.965 | locus YLR371W, strain rom2, stronger effect = lower value 1 | locus YLR418C, strain cdc73, stronger effect = lower value 0.951 | locus YML016C, strain PPZ1, stronger effect = lower value 0.993 | locus YML032C, strain rad52, stronger effect = lower value 1 | locus YML124C, strain tub3, stronger effect = lower value 1.01 | locus YMR078C, strain ctf18, stronger effect = lower value 1 | locus YMR223W, strain ubp8, stronger effect = lower value 0.993 | locus YMR307W, strain GAS1, stronger effect = lower value 0.842 | locus YNL067W, strain RPL9B, stronger effect = lower value 0.978 | locus YNL128W, strain TEP1, stronger effect = lower value 0.972 | locus YNL153C, strain GIM3, stronger effect = lower value 0.983 | locus YNL233W, strain BNI4, stronger effect = lower value 0.938 | locus YNL250W, strain rad50, stronger effect = lower value 1.02 | locus YNL271C, strain bni1, stronger effect = lower value 1.01 | locus YNL298W, strain CLA4, stronger effect = lower value 1.03 | locus YNL307C, strain MCK1, stronger effect = lower value 1 | locus YNR052C, strain pop2, stronger effect = lower value 0.995 | locus YOL006C, strain TOP1, stronger effect = lower value 0.956 | locus YOL012C, strain htz1 1.23 | locus YOL147C, strain pex11, stronger effect = lower value 1 | locus YOR061W, strain CKA2, stronger effect = lower value 0.979 | locus YOR069W, strain VPS5, stronger effect = lower value 0.989 | locus YOR136W, strain idh2, stronger effect = lower value 1.02 | locus YOR144C, strain elg1, stronger effect = lower value 1.01 | locus YOR184W, strain ser1, stronger effect = lower value 0.886 | locus YOR316C, strain cot1, stronger effect = lower value 1.02 | locus YPL055C, strain LGE1, stronger effect = lower value 0.928 | locus YPL241C, strain CIN2, stronger effect = lower value 0.995 | locus YPR119W, strain clb2, stronger effect = lower value 1.02 | locus YPR141C, strain kar3, stronger effect = lower value 1.01 | locus YPR163C, strain tif3, stronger effect = lower value 1.02 | locus YPR167C, strain met16, stronger effect = lower value 1 | strain wtn01, stronger effect = lower value 0.993

Source: PubChem BioAssay AID1159580 (chemical genetic matrix, 2015)
